Screening data (PubChem BioAssay)
Sfp inh – blocks B. subtilis Sfp PPTase activity. Biochemical Sfp PPTase activity, qHTS. AID 1490. actives 3.5% (n = 310,000). Potency, µM, inactives show largest response in the series, negative = inhibition, usual class: inhibitors;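 further: the enzyme is Sfp with the accession as filed and its product quenches rhodamine fluorescence; 0% = enzyme reaction without inhibitor and -100% = no enzyme wells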
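Compounds were incubated with enzyme (final 15 nM) for 15 min at room temperature before substrate addition started the reaction. Fluorescence at 525 nm excitation, 598 nm emission was recorded immediately and after 30 minutes.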
G9a inh – blocks human histone lysine methyltransferase G9a; Q96KQ7; G9a H3K9 monomethylation, AlphaScreen, 2 h; Potency, µM (highest dose often 102 µM), for inactives: top-dose activity, negative = inhibition, usual class: inhibitors; actives 8.8% (n = 350,000); further: on the % scale 0 is the no-effect control and ±100 the full control effect; nearly all actives have a fitted effect of over 75% in size
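G9a (20 nM) preincubated 15 min RT with compounds, then 500 nM biotinylated H3K9 peptide and 20 uM SAM added; 2 h RT reaction. Monomethyl-H3K9 product detected by AlphaScreen with anti-H3K9me1 antibody, streptavidin donor and anti-rabbit IgG acceptor beads.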
HP1b binding inh – HP1-beta chromodomain-methylated histone interaction inhibition | Potency, µM (series often up to 114 µM), inactives show top-dose activity change, negative = inhibition, usual class: inhibitors | AID 540317 | AlphaScreen HP1-beta / biotin-H3K9me3 peptide binding | P83916 | actives 0.56% (n = 390,000); further: nearly all actives have a fitted effect of over 70% in size
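HP1-beta protein (50 nM final) preincubated 30 min at room temperature with biotinylated H3(1-18)K9me3 peptide (50 nM) in PBS pH 7.4, 0.01% Tween-20, then compound added for 30 min. AlphaScreen streptavidin donor/nickel chelate acceptor beads (10 ug/mL final), 30 min dark, luminescence read.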
JMJD2A Tudor inh – JMJD2A Tudor domain (human) inhibition. O75164. AlphaScreen JMJD2A-Tudor / H3K4me3 peptide binding. Potency, µM (doses to about 114 µM), inactives show top-dose activity change, negative = inhibition, actives largely listed as inhibitors. actives 4.4% (n = 390,000). AID 504339; further: on the % scale 0 is the no-effect control and ±100 the full control effect; nearly all actives have a fitted effect of over 50% in size
BAZ2B block – BAZ2B (human) inhibition; Q9UIF8; AlphaScreen BAZ2B-H3K14Ac peptide displacement; Potency, µM (titrated, usually from 114 µM), for inactives: at the top dose activity change, negative = inhibition, actives largely listed as inhibitors; actives 4.4% (n = 360,000); AID 504333; further: on the % scale 0 is the no-effect control and ±100 the full control effect; nearly all actives have a fitted effect of over 60% in size
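Multi-concentration screen (max 110 uM) measuring displacement of acetylated histone H3 peptide from BAZ2B by AlphaScreen, using 50 nM protein, 50 nM peptide and 10 ug/mL streptavidin donor plus Ni-chelate acceptor beads.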
Numbers without * were called inactive; u = inconclusive; x = no result given; ! = not confirmed by another sample; [ ] = remark or other dose. Only some compounds are listed: those with a hit (about 12% of all), similar ones and a draw of the others. The call rests on the fitted dose curve; in most records, active means well fitted curve in the direction sought with a large enough effect; inconclusive means small, poorly fitted or top-dose-only effect, or another doubt; inactive means no such curve, though single readings can be large; an effect the other way counts as inactive or inconclusive. Potency means the concentration at half of the fitted maximal effect.

SMILES	Sfp inh	G9a inh	HP1b binding inh	JMJD2A Tudor inh	BAZ2B block
CN1C(=O)N(C)c2cccc3cccc1c23	9.5%	20.1%[2.33 µM]	32.6%	-20.5%	4.4%
Cc1oc2c(c1C(=O)NCCCC(=O)O)CCCC2	1.3%	-1.5%	16.7%	-18.0%	u
COc1cc(OC)cc(C(=O)Oc2c(CN3CCOCC3)cc(Cl)c3cccnc23)c1	-9.3%	-29.9%	26.2%	-29.9%	22.4µM*
Cc1ccccc1NC(=S)NCCc1c[nH]c2ccccc12	0.8%	3.4%[59 µM]	-2.1%[57 µM]	-25.5%	u
Cc1ccc(-c2nn(-c3ccccc3)cc2C(=O)O)o1	-100.5%	4.47µM*	x	x	u
O=C(CS(=O)(=O)c1cccc2nsnc12)Nc1cc(F)ccc1F	x	-2.0%[59 µM]	21.6%[57 µM]	-20.0%	-18.4%
COc1cc(C(=O)O/N=C2\C=CC(=O)C(C)=C2)cc(OC)c1OC	-3.9%	14.1µM*	22.2%	-19.5%	-32.8%
CCCCCOC(=O)c1[nH]c2c(c1C)C(=O)C(C(=O)OC)C(C)C2 (configuration not stated)	-15.3%	u	-11.3%	14.1µM*	1.3%
COc1ccc(CCNC(=S)N2CCN(S(=O)(=O)c3cccc(F)c3)CC2)cc1	x	50.1µM*	10.1%	2.1%	12.4%
C=CCn1c(-c2cccc([N+](=O)[O-])c2)n[nH]c1=S	u	12.6µM*	19.7%	5.62µM*	-27.2%
COc1ccc(C(NC(=O)c2cc(OC)ccc2OC)c2ccccc2)cc1 (configuration not stated)	-20.7%	17.2%	30.1%	-0.7%	12.3%
Cc1noc(NS(=O)(=O)c2ccc(NC(=O)c3ccc(Cl)c(S(=O)(=O)N(C)c4ccccc4)c3)cc2)c1C	x	50.1µM*	-22.2%	u	44.7µM*
C[C@@H]1CC2[C@@H]3C[C@H](F)C4=CC(=O)C(Cl)=C[C@]4(C)[C@@]3(F)[C@H](O)C[C@]2(C)[C@@]1(O)C(=O)CO (some centres not stated)	13.3%	-31.7%[12.7 µM]	x	x	x
O=C(O)c1ccc(/C=N/N2CCN(Cc3cccc4ccccc34)CC2)cc1	9.9%	44.7µM*	-13.4%	-35.2%	-32.9%
O=C(CSc1nnc(-c2cccnc2)n1Cc1ccco1)Nc1cccc(O)c1	23.7%	u	7.7%	-14.0%	-3.9%
CCOC(=O)c1cc2sccc2n1CC(=O)N1CCCc2ccccc21	-6.1%	-5.4%[12.7 µM]	10.5%	-22.5%	-3.4%
O=C1N(c2ccccc2)c2ccccc2C1(Cc1ccncc1)Cc1ccncc1	8.4%	12.6µM*!	32.4%	-12.9%	u
Cc1ccc(/C=C/c2onc(C)c2S(=O)(=O)N2CCC(C(=O)Nc3ccccc3C(F)(F)F)CC2)cc1	x	8.3%[59 µM]	17.8%[57 µM]	-11.2%	0.5%
COc1ccc(CCC(=O)OCC(=O)N2CCN(S(=O)(=O)c3ccc(C)cc3C)CC2)cc1	x	26.7%[12.7 µM]	17.4%	-17.1%	-2.1%
COc1ccc(S(=O)(=O)N2CCN(CC(=O)Nc3ccc(F)c(F)c3)CC2)cc1	6.6%	44.7µM*	13.1%	-10.6%	8.1%
CC(CCc1ccccc1)NC(=O)CN1CCN(Cc2ccccc2)C1=O (configuration not stated)	16.8%	9.4%	20.1%	-7.0%	3.8%
CCNC(=S)Nc1ccc(N2CCCCC2)cc1	-18.5%	31.6µM*	u	-29.6%[57.1 µM]	35.5µM*
COc1ccc(N2CCN(C(=O)CSc3nnc(-c4ccc5[nH]c(C)c(C)c5c4)o3)CC2)cc1	1.7%	-11.9%[59 µM]	9.1%	-6.7%	-32.8%
COc1cc2c(cc1OC)CN(CC(=O)Nc1ccc(C)c(C)c1)CC2	3.5%	1.8%	-2.1%	-28.8%	-25.1%
C[C@@H]1NC(=O)[C@H](CC(N)=O)NC(=O)c2cc([N+](=O)[O-])cc(I)c2OCC[C@@H](C(=O)NC(CC(=O)O)C(N)=O)NC1=O (some centres not stated)	-8.0%	28.2µM*	19.3%	-32.4%	-37.6%
SMILES	Sfp inh	G9a inh	HP1b binding inh	JMJD2A Tudor inh	BAZ2B block
O=C(c1cc2c(s1)-c1ccccc1OC2)N1CCN(c2ccccc2)CC1	-6.7%	1.12µM*!	20.8%	-12.7%	4.0%
CCOC(=O)C1=CNS(=O)(=O)NC1c1ccc(C[C@H](NC(=O)CNC(=O)CCc2ccccc2)C(N)=O)cc1 (some centres not stated)	x	x	25.1%	-11.6%	x
CC(=O)c1sc(NC(=O)C2CCN(C(=O)c3ccc(F)cc3)CC2)nc1-c1ccccc1	x	44.7µM*	13.3%	-26.4%	-25.0%
CCOC(=O)c1sc(S(C)=O)c2c1CCc1conc1-2 (configuration not stated)	39.8µM*	31.6µM*	43.2%	-15.3%	-3.1%
CCNC(=S)Nc1sc2c(c1C#N)CCC(C)C2 (configuration not stated)	-18.8%	u	8.5%	-12.3%	-6.6%
COc1ccc(OC)c(-c2cc(C3CCN(c4ncccc4[N+](=O)[O-])CC3)[nH]n2)c1	0.4%	35.5µM*	u	25.1µM*	12.6µM*
O=C(NCN1CCc2ccccc2C1)c1ccccc1	4.7%	16.6%[59 µM]	19.4%	-15.6%	8.9%
O=C(O)CCC(=O)Nc1ccc(SSc2ccc(NC(=O)CCC(=O)O)cc2)cc1	17.8µM*	u	29.9%	u	-1.3%
Cc1c(NC(=O)C(=O)/C=C(/O)c2ccccc2)c(=O)n(-c2ccccc2)n1C	-5.9%	8.91µM*	13.7%	20µM*	50.1µM*
O=C1[C@@H]2[C@@H](CN3CN(c4ccccc4)N=C(c4ccccc4)[C@@]23c2ccccc2)C(=O)N1c1ccccc1	x	x	u	89.1µM*	x
COc1cc(C2C=C(Nc3ccccc3)C(=O)N2c2ccccc2)ccc1O (configuration not stated)	u	50.1µM*	-2.8%	u	u
COc1ccc(NC(=O)c2oc3ccccc3c2NC(=O)c2cc(C)cc(C)c2)c(OC)c1	x	-0.9%[59 µM]	26.9%	-15.2%	-32.9%
COc1ccc(Cn2c(C(=O)O)c(CNCC(C)c3ccccc3)c3ccc(OC)cc32)cc1 (configuration not stated)	x	-7.9%[59 µM]	-9.0%	u	u
COC(=O)c1ccc(NC(=O)CN(c2cccc(C(F)(F)F)c2)S(C)(=O)=O)cc1	x	6.7%[59 µM]	60.3%	-6.0%	-13.0%
CCN(CC)CCN1C(=O)/C(=C\c2ccc(Cl)c([N+](=O)[O-])c2)SC1=Nc1ccc(OC)cc1	44.7µM*	11.2µM*	11.2µM*	17.8µM*	10µM*
COc1ccc(-c2[nH]c(-c3ccc(C)cc3)nc2SCC(=O)Nc2nccs2)cc1	9.9%	44.7µM*	u	u	u
Cc1ccc(OCC(=O)Nc2nc(-c3ccccn3)cs2)c(C)c1	x	39.8µM*	-9.1%	-26.7%	2.7%
CCn1c(SCC(=O)N2CCN(c3ccccc3)CC2)nnc1-c1ccncc1	-5.9%	1.78µM*	x	x	9.5%
COc1ccc(C2Nc3ccccc3C(=O)N2O)cc1OC (configuration not stated)	-4.7%	10µM*	47.3%	u	-23.5%
COc1ccc(S(=O)(=O)N2CCN(C3CC4CCC3C4)CC2)cc1 (configuration not stated)	-7.8%	22.4µM*	2.3%	3.16µM*	-30.3%
COc1ccc(C(=O)N(Cc2cc(OC)c(OC)c(OC)c2)C2CCS(=O)(=O)C2)cc1Cl (configuration not stated)	x	9.2%[59 µM]	40.5%	-0.7%	2.6%
O=C(Cc1ccc(Cl)cc1)NC(=S)Nc1ccccc1N1CCOCC1	15.5%	u	11.7%	-26.2%	-7.8%
O=C(Nc1ccc(S(=O)(=O)NCc2ccco2)cc1)c1cccc(F)c1	19.9%	56.2µM*	-16.3%	-20.1%	-29.1%
